In the library only some 2.9% were active in any assay of this set; here they are far more common.
PGE2 EP2 inh – blocks the human prostaglandin E2 receptor EP2; AID 1422; hit rate 0.52% among 260,000; C6 glioma cells expressing human EP2, cAMP TR-FRET; cells stimulated with saturating PGE2; inhibition, % at 25 µM; P43116;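 active = percent inhibition above 40 after rounding to a whole number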;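 note: rat C6 glioma host cells with rolipram phosphodiesterase inhibitor present; the protocol text gives 20 µM as final concentration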
Target sequence (P43116 whole entry, looked up): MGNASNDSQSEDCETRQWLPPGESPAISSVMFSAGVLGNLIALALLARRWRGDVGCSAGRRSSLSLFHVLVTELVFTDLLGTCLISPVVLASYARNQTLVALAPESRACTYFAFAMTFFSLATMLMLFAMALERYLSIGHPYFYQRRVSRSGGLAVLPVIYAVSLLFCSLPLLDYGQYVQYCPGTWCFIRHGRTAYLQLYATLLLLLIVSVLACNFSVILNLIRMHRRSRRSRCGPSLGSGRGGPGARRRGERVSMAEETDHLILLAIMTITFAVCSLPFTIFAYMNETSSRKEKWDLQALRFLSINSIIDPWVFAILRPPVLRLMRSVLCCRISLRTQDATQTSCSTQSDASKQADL
SKN-1 inh – blocks SKN-1 activity in C. elegans; inhibition, % at 21.8 µM; hit rate 0.49% among 360,000; C. elegans VP596 Pgst-4::GFP/RFP ratio, acrylamide-induced, 24 h;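 active = interference check ratio from 0.5 to 1.5 plus GFP to RFP signal ratio inhibition reaching or exceeding a fixed threshold, cut at about 30% in these data, passing the limit was not always enough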
RAM inhibit – inhibitors of the yeast RAM network; S. cerevisiae dse1pr::URA3 reporter, 5-FOA growth OD615, 2 d; analog-sensitive cbk1-as2 kinase mutant strain; inhibition, % at 50 µM; hit rate 1.8% among 190,000;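 active = inhibition above a set limit, 3 SD over mean compound inhibition, cut at about 8.4% in these data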;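 note: inhibition rescues growth on 5-FOA so higher OD means more RAM inhibition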
Rev-erbA mod – modulates human Rev-erb alpha binding to DNA; P20393; Rev-erbα–FITC-DNA binding, fluorescence polarization, 90 min; activity, % at 10 µM; hit rate 0.79% among 370,000; AID 1259318;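 active = activity above about 14%, limit read from the data; passing the limit was not always enough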
PG9 Ab binder – PG9 antibody binding by small molecule. inhibition, % at 6.7 µM. hit rate 0.43% among 360,000. TR-FRET gp120-PG9 antibody binding; in the data active = inhibition above about 8.5%
EP2 modulator – modulators of human EP2 prostaglandin E2 receptor; EP2-expressing cells, cAMP HTRF FRET, PGE2 co-stimulation; induction, % at 25 µM; P43116; hit rate 0.83% among 260,000;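 active = compounds whose cAMP rise, as percent of the full-agonist control response, exceeds 60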;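 note: rat C6 glioma line stably carrying human EP2 under a CMV promoter; the protocol text gives 20 µM as final concentration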
RAM efflux-def – restores 5-FOA growth of efflux-deficient yeast; 1,200 tested, under 10 active; S. cerevisiae efflux-deficient reporter strain, 5-FOA growth OD615, 2 days; max inhibition, %; shares compounds with RAM inhibit; call rule not given here
Each line names hits and unclear results; the compound was inactive in the other large screens (follow-up assays come after a bar, where shown).

C=CCNC(=O)CN1CCC(c2ccc(OC)cc2)CC1	none (no result: PGE2 EP2 inh, SKN-1 inh, RAM inhibit, Rev-erbA mod, PG9 Ab binder)
C=CCSc1nc(-c2cccnc2)ccc1C#N	none (no result: SKN-1 inh, RAM inhibit, Rev-erbA mod, PG9 Ab binder)
CCOCCCNC(=O)/C(C#N)=C/c1ccc(-c2ccc(S(=O)(=O)N3CCOCC3)cc2)o1	RAM inhibit 12.3 (no result: Rev-erbA mod, PG9 Ab binder) | RAM efflux-def inactive
COc1ccc(Cc2nc(-c3ccc(-n4cccc4)cc3)no2)cc1OC	RAM inhibit 12 | RAM efflux-def inactive
O=C(NCc1ccccc1F)c1nccc2ccccc12	none (no result: SKN-1 inh, RAM inhibit, Rev-erbA mod, PG9 Ab binder)
COc1ccc(CNc2oc(Cc3cccc4ccccc34)nc2C#N)cc1	RAM inhibit 12.6 | RAM efflux-def inactive
C=CCn1c(SCc2csc(C)n2)nc2sc3c(c2c1=O)CCCCC3	RAM inhibit 17 | RAM efflux-def inactive
Cc1ccc(CNC(=O)CNC(=S)N(Cc2ccccc2)Cc2ccccc2F)cc1	RAM inhibit 11.5 | RAM efflux-def inactive
COc1cc2c(=O)n(Cc3ccco3)c(=O)n(CC(=O)c3ccc(Br)cc3)c2cc1OC	RAM inhibit 12 | RAM efflux-def inactive
CN(C)S(=O)(=O)N1CCC(c2ccc(F)cc2)C(COc2ccc3c(c2)OCO3)C1 (stereo not drawn)	RAM inhibit 16.6 | RAM efflux-def inactive
Cc1ccc(-n2nnnc2SCC(=O)NCc2ccc3c(c2)OCO3)c(C)c1	none (no result: SKN-1 inh, RAM inhibit, Rev-erbA mod, PG9 Ab binder)
N#Cc1ccc(-c2cccnc2)nc1SCc1ccc(Cl)c(Cl)c1	RAM inhibit 13.3 | RAM efflux-def inactive
CC(C)Oc1ccccc1OCCCCn1cnc2ccccc2c1=O	RAM inhibit 14 | RAM efflux-def inactive
CC(C(=O)NCC1CCCO1)N1CCC(N2CCCCC2)CC1 (stereo not drawn)	none (no result: SKN-1 inh, RAM inhibit, Rev-erbA mod, PG9 Ab binder)
Cc1ccc(S(=O)(=O)NCCC(c2ccccc2)c2ccco2)cc1 (stereo not drawn)	RAM inhibit 14, EP2 modulator 64 | RAM efflux-def inactive
O=C(Nc1cc(Cl)ccc1N1CCOCC1)c1cc2ccccc2oc1=O	none (no result: SKN-1 inh, RAM inhibit, Rev-erbA mod, PG9 Ab binder)
COc1ccc(OC)c(NC(=O)CCC(=O)N(Cc2ccc(OC)c(OC)c2)c2nccs2)c1	none
Cc1cc2ccccc2n2c(=O)n(CC(=O)N3CCCC3)nc12	none (no result: SKN-1 inh, RAM inhibit, Rev-erbA mod, PG9 Ab binder)
C#CCOc1c(Cl)cc(C2C(C#N)=C(N)OC3=C2C(=O)CC(C)(C)C3)cc1Cl (stereo not drawn)	none (no result: SKN-1 inh, RAM inhibit, Rev-erbA mod, PG9 Ab binder)
CSc1nc(Cl)c(Cc2ccc(OC(C)C)cc2)c(N2CCOCC2)n1	RAM inhibit 12.2 | RAM efflux-def inactive
O=C(Nc1ccc(Cn2cccn2)cc1)c1ccc(COc2ccc(Br)cc2)cc1	none
CSc1nc2ccccc2n1Cc1cccc(F)c1	none
CC(C)CC(NC(=O)Cc1ccc(F)cc1)c1nc2cccnc2n1C(C)C (stereo not drawn)	none (no result: PGE2 EP2 inh, SKN-1 inh, RAM inhibit, Rev-erbA mod, PG9 Ab binder)
O=C(Nc1cccc(S(=O)(=O)NC2=NCCC2)c1)c1cc(-c2ccccn2)nc2ccccc12	none (no result: RAM inhibit)
COc1ccc(C)cc1S(=O)(=O)N(CC(=O)NCc1ccc(Cl)cc1)Cc1ccccc1	RAM inhibit 12.5 | RAM efflux-def inactive
CCCc1nn(CC(=O)N(C)C2CCCCC2)c(=O)c2cc3ccsc3n12	none (no result: PGE2 EP2 inh, SKN-1 inh, RAM inhibit, Rev-erbA mod, PG9 Ab binder)
CCc1ccc(OCc2nnc(SCC(=O)NC3CCCCC3)o2)cc1	none (no result: RAM inhibit)
Cn1c(N=Nc2ccc(N3CCOCC3)cc2)[n+](C)c2ccccc21	SKN-1 inh 39, RAM inhibit 13 | RAM efflux-def inactive
COc1ccc(CCNC(=O)c2ccc(-c3ccc([N+](=O)[O-])cc3Cl)o2)cc1	RAM inhibit 13 | RAM efflux-def inactive
O=C(CSCc1ccc(Cl)cc1)Nc1cccc(C(=O)Nc2ccccc2C(=O)O)c1	RAM inhibit 14 | RAM efflux-def inactive
Oc1ccc2ccccc2c1N=Nc1ccccn1	none
Cc1ccc(-c2nc3cccnc3s2)cc1NS(=O)(=O)c1ccc2c(c1)OCCO2	RAM inhibit 13 | RAM efflux-def inactive
CCN1CCCC1CN(Cc1cc2cc(OC)ccc2[nH]c1=O)C(=O)Nc1ccc(Cl)cc1 (stereo not drawn)	none (no result: SKN-1 inh, RAM inhibit, Rev-erbA mod, PG9 Ab binder)
CCNC(=O)c1c(NC(=O)COc2cccc(C)c2)sc2c1CCCC2	none (no result: SKN-1 inh, RAM inhibit, Rev-erbA mod, PG9 Ab binder)
Cc1cc(-c2cnc(C)nc2C2CCCN(C(=O)N3CCOCC3)C2)on1 (stereo not drawn)	none (no result: PGE2 EP2 inh, SKN-1 inh, RAM inhibit, Rev-erbA mod, PG9 Ab binder)
COc1ccc(NC(=O)Cn2nnc(-c3ccccc3NC(=O)c3cnccn3)n2)cc1	none (no result: SKN-1 inh, RAM inhibit, Rev-erbA mod, PG9 Ab binder)
CC1(C(=O)NCc2noc(-c3ccccc3)n2)CC(c2ccccc2)=NO1 (stereo not drawn)	none (no result: SKN-1 inh, RAM inhibit, Rev-erbA mod, PG9 Ab binder)
CC1(Cl)CS(=O)(=O)CC1Cl (stereo not drawn)	none (no result: SKN-1 inh, RAM inhibit, Rev-erbA mod, PG9 Ab binder)
C=CCN(CC=C)S(=O)(=O)c1ccc(NC(=S)NC(=O)c2ccc(-c3ccccc3)cc2)cc1	RAM inhibit 17 | RAM efflux-def inactive
COc1cccc(CN(Cc2ccco2)C(c2ccc(F)cc2)c2nnnn2C(C)(C)C)c1 (stereo not drawn)	RAM inhibit 14 | RAM efflux-def inactive
C/C(=N\OC(=O)c1ccc(Cl)cc1)c1sc(-c2ccccc2)nc1C	RAM inhibit 11.5 | RAM efflux-def inactive
CCCOc1ccc(/C=N/Nc2ccccc2[N+](=O)[O-])c(OCCC)c1	RAM inhibit 16 | RAM efflux-def inactive
CCn1c(SCC(=O)Nc2nc(C)cs2)nnc1-c1ccc(C)cc1	none (no result: SKN-1 inh, RAM inhibit, Rev-erbA mod, PG9 Ab binder)
CN(C)S(=O)(=O)c1ccc(Cl)c(NC(=O)COC(=O)/C=C/c2cnc3ccccc3n2)c1	none (no result: RAM inhibit)
O=C(CSCc1ccccc1)Nc1cccc(C(=O)Nc2ccccc2C(=O)O)c1	RAM inhibit 13 | RAM efflux-def inactive
N#C/C(=C\c1cn(-c2ccccc2)nc1-c1ccccc1)S(=O)(=O)c1ccccc1	none
COc1ccc(NC2=C(Cl)C(=O)N(CCc3ccccc3)C2=O)c(OC)c1	RAM inhibit 16 | RAM efflux-def inactive
Cc1ccc(NC(=O)C2C3C=CC4(O3)C2C(=O)N(CCN2CCOCC2)C4C(=O)NC2CCCCC2)cc1C (stereo not drawn)	none (no result: PGE2 EP2 inh, RAM inhibit, EP2 modulator)
CC(C(=O)N1CCOCC1)N1C(=O)c2ccccc2C1=O (stereo not drawn)	none
O=C(/C=C/c1ccccc1)N1c2ccccc2Sc2ccc(C(F)(F)F)cc21	none
Cc1nc2ccc3nc(NC(=O)c4ccco4)sc3c2s1	none (no result: RAM inhibit, EP2 modulator)
COc1ccc(CC(=O)N[C@H](Cn2nnc3ccccc32)C(C)C)cc1OC	none (no result: SKN-1 inh, RAM inhibit, Rev-erbA mod, PG9 Ab binder)
COC(=O)c1scc(C)c1N/N=C(\C)c1ccc(F)cc1F	RAM inhibit 13 | RAM efflux-def inactive
CCOC(=O)c1cccc(NC(=O)CSc2nnc(COc3ccccc3)n2CC)c1	RAM inhibit 14 | RAM efflux-def inactive
Cc1ccc(CN2CCc3c(nc(N4CCCC(C)C4)[nH]c3=O)C2)o1 (stereo not drawn)	none (no result: PGE2 EP2 inh, SKN-1 inh, RAM inhibit, Rev-erbA mod, PG9 Ab binder)
CCN(Cc1ccccc1)c1ccc(/C=C(\C#N)c2ccccn2)cc1	RAM inhibit 17 | RAM efflux-def inactive
C=CCn1c(SCc2csc(C)n2)nc2sc3c(c2c1=O)CCC(C)C3 (stereo not drawn)	RAM inhibit 15 | RAM efflux-def inactive
CCN(CC)S(=O)(=O)c1ccc(NC(=O)CCC2CCCCC2)cc1	RAM inhibit 11.6 (no result: PGE2 EP2 inh) | RAM efflux-def inactive
N#Cc1ccccc1Sc1ccccc1C(=O)OCC(=O)NC12CC3CC(CC(C3)C1)C2	none
COc1ccc(/C=C/C(=O)c2ccccc2O)cc1	none (no result: Rev-erbA mod, PG9 Ab binder)

Screening results (PubChem)
